Laboratory results reported in PubChem BioAssay (NCATS).
Records with an inconclusive call do not appear. The source made the active and inactive calls. Unless noted, no stated cut-off is given here; in the data, active means potency below about 10 µM; inactive means the rest.

Target: Lysosomal acid glucosylceramidase (Homo sapiens) (UniProt P04062)
Test: Glucocerebrosidase-p2 (AID 348); further: potency means the concentration at half of the fitted maximal effect
Settings: purified GBA, blue fluorogenic substrate, 40 min
In short: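 Normal human glucocerebrosidase (0.2 nM) with blue fluorogenic substrate (80 uM final) in citrate/phosphate pH 5.9 with 10mM sodium taurocholate, 0.01% tween-20; 40 min RT, NaOH/glycine stop; fluorescence Ex 365/Em 440; AC50 from a titration from 0.6 nM upwards.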

Lysosomal acid glucosylceramidase (Homo sapiens), sequence (P04062 whole entry, looked up): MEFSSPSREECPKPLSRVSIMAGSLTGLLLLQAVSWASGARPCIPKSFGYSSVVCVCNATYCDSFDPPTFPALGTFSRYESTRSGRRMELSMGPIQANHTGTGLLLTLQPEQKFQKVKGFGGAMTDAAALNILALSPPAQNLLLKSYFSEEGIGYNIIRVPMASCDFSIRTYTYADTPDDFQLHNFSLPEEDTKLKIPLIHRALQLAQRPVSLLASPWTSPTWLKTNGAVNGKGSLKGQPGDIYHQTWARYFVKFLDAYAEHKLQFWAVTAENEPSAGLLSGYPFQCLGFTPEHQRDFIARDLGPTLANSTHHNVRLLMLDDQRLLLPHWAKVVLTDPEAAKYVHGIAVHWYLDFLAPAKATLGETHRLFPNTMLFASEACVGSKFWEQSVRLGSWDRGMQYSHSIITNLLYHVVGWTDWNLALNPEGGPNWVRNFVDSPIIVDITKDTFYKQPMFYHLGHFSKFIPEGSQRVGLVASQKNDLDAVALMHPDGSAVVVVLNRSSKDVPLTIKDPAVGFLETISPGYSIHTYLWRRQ

Potency, inactive:
CN(C)C(=O)c1ccc(-c2nc(NCc3cccnc3)c3ccccc3n2)cc1 > 11.4 µM
N#Cc1cccc(NC(=O)N2CC3(CCN(C(=O)c4cccc(F)c4)CC3)C2)c1 > 11.4 µM
CC(C)NC(=O)N1CCC2(CC1)CCN(C(=O)c1cnccn1)CC2 > 11.4 µM
Cc1cccc(CNc2cc(-c3cccc(NS(C)(=O)=O)c3)ncn2)c1 > 11.4 µM
COc1ccc(C(=O)N2CCC3(CC2)CN(c2ccccn2)C3)cc1 > 11.4 µM
Cc1noc(C)c1-c1nccc(N2CCNCC2)n1 > 11.4 µM
CC[C@@]12CCCN3CCc4c(n(c5ccccc45)C(=O)C1)[C@H]32 > 11.4 µM
c1ccc(Nc2ncnc3ccc(-c4cccnc4)cc23)cc1 > 11.4 µM
CS(=O)(=O)N1CCC[C@@]2(CCN(c3ccncc3)C2)C1 > 11.4 µM
O=C(c1ccncc1)N1CCC[C@@]2(CCN(c3cccc(-c4ccccc4)c3)C2)C1 > 11.4 µM
c1ccc2c(N3CCNCC3)nc(-c3ccoc3)nc2c1 > 11.4 µM
O=C(c1csnn1)N1CCC2(CCCN(c3ccncc3)C2)CC1 > 11.4 µM
N#Cc1ccc(CN2CCCC3(CCN(C(=O)c4cc(C(F)(F)F)cc(C(F)(F)F)c4)CC3)C2)cc1 > 11.4 µM
N#Cc1ccccc1-c1ccc2ncnc(NCc3cccs3)c2c1 > 11.4 µM
CN(C)C(=O)c1ccc(-c2ccc3ncnc(NCc4cccnc4)c3c2)cc1 > 11.4 µM
CN(C)Cc1ccccc1-c1cncnc1NCc1ccccc1 > 11.4 µM
O=C(c1cnccn1)N1CCC2(CCN(Cc3ccncc3)CC2)CC1 > 11.4 µM
O=C(Nc1cccc(F)c1)N1CCC2(CC1)CCN(C(=O)c1cc(C(F)(F)F)cc(C(F)(F)F)c1)CC2 > 11.4 µM
N#Cc1ccc(CN2CCCC3(CCNCC3)C2)cc1 > 11.4 µM
O=C(Nc1ccccc1)N1CCCC2(CCNCC2)C1 > 11.4 µM
COc1ccccc1CNc1ncncc1-c1ccc(N(C)C)cc1 > 11.4 µM
O=S(=O)(c1ccccc1)N1CCC2(CCN(c3ccncc3)CC2)CC1 > 11.4 µM
CN(C)Cc1ccccc1-c1ccc2ncnc(NC3CC3)c2c1 > 11.4 µM
Cc1ccccc1-c1cncnc1N1CCNCC1 > 11.4 µM
COCC(=O)N1CCC2(CC1)CN(Cc1nccs1)C2 > 11.4 µM
O=C(Oc1ccccc1)N1CCC2(CCCN(c3ccncc3)C2)CC1 > 11.4 µM
COc1ccc(Oc2ncc3nc(CCc4ccccc4)c(=O)n(C)c3n2)cc1 > 11.4 µM
COc1cccc(-c2nc(N3CCNCC3)c3ccccc3n2)c1 > 11.4 µM
COc1ccc(NC(=O)N2CC[C@@]3(CCCN(C(=O)c4ccncc4)C3)C2)cc1 > 11.4 µM
O=c1c(-c2cc(F)cc(F)c2)nc2cnc(Oc3ccccc3)nc2n1C[C@H]1CCCO1 > 11.4 µM
COCCn1c(=O)c(-c2ccc(F)cc2)nc2cnc(Oc3ccc(OC)cc3)nc21 > 11.4 µM
CN1CCN(c2ccnc(-c3ccccc3C(F)(F)F)n2)CC1 > 11.4 µM
c1ccc(C(c2ccccc2)N2CC3(CCNCC3)C2)cc1 > 11.4 µM
CS(=O)(=O)N1CCC2(CCCN(Cc3ccccc3)C2)CC1 > 11.4 µM
Cc1cccc(CNc2ccnc(-c3cccc(NS(C)(=O)=O)c3)n2)c1 > 11.4 µM
CN1CCN(c2nc(-c3cccc(NS(C)(=O)=O)c3)nc3ccccc23)CC1 > 11.4 µM
COc1ccccc1CN1CCC2(CC1)CCN(C(=O)c1cc(C(F)(F)F)cc(C(F)(F)F)c1)CC2 > 11.4 µM
COc1ccc(NC(=O)N2CCC3(CC2)CCN(C(=O)c2cc(C(F)(F)F)cc(C(F)(F)F)c2)CC3)cc1 > 11.4 µM
CN(C)Cc1ccccc1-c1ccc2ncnc(NCc3cccs3)c2c1 > 11.4 µM
O=c1c(CCc2ccccc2)nc2cnc(N3CCOCC3)nc2n1C[C@H]1CCCO1 > 11.4 µM

Test system: not listed separately
Test: AP1 Signaling Pathway (AID 357; active means well fitted curve in either direction with a large enough effect, not every such curve was filed as active;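 further: ME-180 reporter cells stimulated with EGF at its EC50 level; on the % scale 0 is the no-effect control and ±100 the full control effect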)
Settings: ME-180 (cervical carcinoma) AP-1-bla reporter, EGF-induced, beta-lactamase ratio, 5 h; at 7.69 µM (top of the series) unless noted
In short: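 Cells are seeded overnight, exposed to compound titrations and an EC50 level of EGF for 5 hours at 37 °C, then loaded with CCF4 dye for 2.5 hours. Beta-lactamase activity under the AP-1 element is read as a blue/green ratio.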

Activity change, negative = inhibition, inactive:
N#Cc1cccc(NC(=O)N2CC3(CCN(C(=O)c4cccc(F)c4)CC3)C2)c1 -1.48%
COc1ccc(C(=O)N2CCC3(CC2)CN(c2ccccn2)C3)cc1 3.74%
Cc1noc(C)c1-c1nccc(N2CCNCC2)n1 14.5%
O=C(c1ccncc1)N1CCC[C@@]2(CCN(c3cccc(-c4ccccc4)c3)C2)C1 -13.8%
c1ccc2c(N3CCNCC3)nc(-c3ccoc3)nc2c1 0.826%
O=C(c1csnn1)N1CCC2(CCCN(c3ccncc3)C2)CC1 -17.6%
N#Cc1ccc(CN2CCCC3(CCN(C(=O)c4cc(C(F)(F)F)cc(C(F)(F)F)c4)CC3)C2)cc1 16.4%
N#Cc1ccccc1-c1ccc2ncnc(NCc3cccs3)c2c1 -0.438%
CN(C)C(=O)c1ccc(-c2ccc3ncnc(NCc4cccnc4)c3c2)cc1 -3.5%
CN(C)Cc1ccccc1-c1cncnc1NCc1ccccc1 9.42%
O=C(c1cnccn1)N1CCC2(CCN(Cc3ccncc3)CC2)CC1 -11.5%
O=C(Nc1cccc(F)c1)N1CCC2(CC1)CCN(C(=O)c1cc(C(F)(F)F)cc(C(F)(F)F)c1)CC2 -6.27%
N#Cc1ccc(CN2CCCC3(CCNCC3)C2)cc1 6.69%
O=C(Nc1ccccc1)N1CCCC2(CCNCC2)C1 -6.92%
COc1ccccc1CNc1ncncc1-c1ccc(N(C)C)cc1 -14.4%
O=S(=O)(c1ccccc1)N1CCC2(CCN(c3ccncc3)CC2)CC1 2.08%
CN(C)Cc1ccccc1-c1ccc2ncnc(NC3CC3)c2c1 24%
Cc1ccccc1-c1cncnc1N1CCNCC1 -3.42%
COCC(=O)N1CCC2(CC1)CN(Cc1nccs1)C2 -21.4%
O=C(Oc1ccccc1)N1CCC2(CCCN(c3ccncc3)C2)CC1 14.2%
COc1ccc(Oc2ncc3nc(CCc4ccccc4)c(=O)n(C)c3n2)cc1 -17.4%
COc1cccc(-c2nc(N3CCNCC3)c3ccccc3n2)c1 21.6%
COc1ccc(NC(=O)N2CC[C@@]3(CCCN(C(=O)c4ccncc4)C3)C2)cc1 -25.1%
O=c1c(-c2cc(F)cc(F)c2)nc2cnc(Oc3ccccc3)nc2n1C[C@H]1CCCO1 -12.8%
COCCn1c(=O)c(-c2ccc(F)cc2)nc2cnc(Oc3ccc(OC)cc3)nc21 -14.8%
CN1CCN(c2ccnc(-c3ccccc3C(F)(F)F)n2)CC1 8.46%
c1ccc(C(c2ccccc2)N2CC3(CCNCC3)C2)cc1 14%
CS(=O)(=O)N1CCC2(CCCN(Cc3ccccc3)C2)CC1 -13.8%
Cc1cccc(CNc2ccnc(-c3cccc(NS(C)(=O)=O)c3)n2)c1 -18.5%
CN1CCN(c2nc(-c3cccc(NS(C)(=O)=O)c3)nc3ccccc23)CC1 2.06%
COc1ccccc1CN1CCC2(CC1)CCN(C(=O)c1cc(C(F)(F)F)cc(C(F)(F)F)c1)CC2 -13.2%
COc1ccc(NC(=O)N2CCC3(CC2)CCN(C(=O)c2cc(C(F)(F)F)cc(C(F)(F)F)c2)CC3)cc1 -5.96%
CN(C)Cc1ccccc1-c1ccc2ncnc(NCc3cccs3)c2c1 4.22%
O=c1c(CCc2ccccc2)nc2cnc(N3CCOCC3)nc2n1C[C@H]1CCCO1 -13.7%
